Consider 9 molecules from PubChem BioAssay.

Test [1] in a line: A549 cell viability effects, profiling panel, calcein-AM fluorescence, 48 h, basal (AID 1162). Note: test concentration not given here. The settings on record: higher = more signal.
Test [2] in a line: adipocyte viability effects, profiling panel, cell-based, 3T3-L1 adipocytes, calcein-AM fluorescence, 48 h, basal (AID 1163). Note: test concentration not given here. The settings on record: 3T3-L1 adipocytes viability, higher = more signal.
Test [3] in a line: HepG2 cell viability effects, profiling panel, calcein-AM fluorescence, 48 h, basal (AID 1164). Note: test concentration not given here. The settings on record: higher = more signal.
Test [4] can be described thus: MM1S cell viability effects, profiling panel, calcein-AM fluorescence, 48 h, basal (AID 1165).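 Note: viability of MM1S multiple myeloma cells under basal unstimulated conditions; test concentration not given here.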 Particulars: higher = more signal.
A short description of test [5]: basal RPMI8226 viability, no added stimulus, profiling panel, cell-based, calcein-AM fluorescence, 48 h, PK04 Diversity Set (AID 1166).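 Note: cells grown under basal conditions without added stimulus; test concentration not given here.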 The settings on record: RPMI8226 myeloma viability, higher = more signal.
Test [6] can be described thus: basal HepG2 mitochondrial membrane potential changes, profiling panel, cell-based, JC-1 fluorescence, 24 h, 100 nL compound (AID 1167). Note: test concentration not given here. The settings on record: higher = more signal.
A short description of test [7]: basal 3T3-L1 adipocyte mitochondrial potential changes, profiling panel, cell-based, JC-1 fluorescence, 3T3-L1 adipocytes, 24 h, 100 nL compound (AID 1168). Note: test concentration not given here. The settings on record: JC-1 mitochondrial fluorescence, higher = more signal, called active from +8 up or from −8 down.
The nature of test [8]: basal RPMI8226 mitochondrial membrane potential changes, profiling panel, cell-based, JC-1 fluorescence, 24 h, 100 nL compound (AID 1169). Note: test concentration not given here. The settings on record: RPMI8226 myeloma, JC-1 mitochondrial potential fluorescence, higher = more signal.
The nature of test [9]: basal MM1S mitochondrial membrane potential changes, profiling panel, cell-based, JC-1 fluorescence, 24 h, 100 nL compound (AID 1170). Note: test concentration not given here. The settings on record: higher = more signal.
The nature of test [10]: A549 lung cancer cell viability effects, profiling panel, resazurin fluorescence, 24 h, PK04 Diversity Set (AID 1171). Note: test concentration not given here. The settings on record: higher = more signal, called active from +8 up or from −8 down. (In general: Resazurin is reduced to fluorescent resorufin, in cell work by metabolically active cells.)
The nature of test [11]: HepG2 liver cancer cell viability effects, profiling panel, resazurin fluorescence, 24 h, PK04 Diversity Set (AID 1172). Note: test concentration not given here. Particulars: higher = more signal.
Test [12] can be described thus: basal S. cerevisiae growth modulation, no modifier, primary screen, OD600, strain BY4716, 24 h, basal condition (AID 1173). The settings on record: OD600, 24 h, higher = more signal, called active from +8 up or from −8 down.
Test [13] is described as follows: MM1S myeloma cell viability, profiling panel, resazurin fluorescence, basal, 24 h, PK04 Diversity Set (AID 1174).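 Note: MM1S multiple myeloma cell line; test concentration not given here.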 The settings on record: higher = more signal, called active from +8 up or from −8 down.
Test [14] addresses Dihydroorotate dehydrogenase (quinone), mitochondrial (Plasmodium falciparum (isolate 3D7)) (UniProt Q08210). The experiment in a line: PfDHODH enzyme inhibitors, primary screen, biochemical, C-terminal His tag, absorbance 600 nm (AID 1175).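 Note: recombinant parasite enzyme with a five histidine tag at its C terminus; test concentration not given here.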 Particulars: DCIP absorbance 600 nm, higher = more signal, called active from +8 up or from −8 down.
Test [15] in a line: P. aeruginosa biofilm formation inhibitors, primary screen, strain PAO1, LB-PBS medium, absorbance 600 nm (AID 1176). Note: test concentration not given here. Particulars: P. aeruginosa PAO1 growth/biofilm, A600, 12 h; higher = more signal.
Test [16] is described as follows: S. cerevisiae RM11-1a growth modifiers, primary screen, strain RM11-1a, OD600, basal, 24 h (AID 1177).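 Note: cultures grown under basal conditions with no added stressor; test concentration not given here.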 Particulars: OD600, 24 h, higher = more signal, called active from +8 up or from −8 down.
The nature of test [17]: E. coli acrAB mutant growth effects, primary screen, E. coli filamentation inducers, strain DRC39, OD650, 24 h (AID 1178).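 Note: growth measured as culture turbidity by optical density at 650 nm; test concentration not given here.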 The settings on record: higher = more signal, called active from +8 up or from −8 down.
A short description of test [18]: E. coli acrAB mutant growth effects, primary screen, E. coli filamentation inducers, strain DRC39, OD650, 48 h (AID 1179).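 Note: screen aims at cell division blockers that make cells filament.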 The settings on record: E. coli DRC39 delta-acrAB growth, higher = more signal, called active from +8 up or from −8 down.
Test [19] is described as follows: RPMI8226 myeloma cell viability, profiling panel, resazurin fluorescence, basal, 24 h, PK04 Diversity Set (AID 1180).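 Note: RPMI8826 multiple myeloma cell line at 5000 cells per well; test concentration not given here.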 Particulars: higher = more signal.
Test [20] addresses E3 ubiquitin-protein ligase XIAP (Homo sapiens) (UniProt P98170). The experiment in a line: XIAP binders, primary screen, biophysical, small-molecule microarray, fluorescence 635 nm (AID 1181).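 Note: score merges 667 nm emission and signal to noise over triplicate slides.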 The settings on record: small-molecule microarray binding, higher = more signal.

The source made the active and inactive calls. Unless noted, the rule behind the calls is not given here.

Sequence of Dihydroorotate dehydrogenase (quinone), mitochondrial (Plasmodium falciparum (isolate 3D7)) (Q08210 whole entry, looked up): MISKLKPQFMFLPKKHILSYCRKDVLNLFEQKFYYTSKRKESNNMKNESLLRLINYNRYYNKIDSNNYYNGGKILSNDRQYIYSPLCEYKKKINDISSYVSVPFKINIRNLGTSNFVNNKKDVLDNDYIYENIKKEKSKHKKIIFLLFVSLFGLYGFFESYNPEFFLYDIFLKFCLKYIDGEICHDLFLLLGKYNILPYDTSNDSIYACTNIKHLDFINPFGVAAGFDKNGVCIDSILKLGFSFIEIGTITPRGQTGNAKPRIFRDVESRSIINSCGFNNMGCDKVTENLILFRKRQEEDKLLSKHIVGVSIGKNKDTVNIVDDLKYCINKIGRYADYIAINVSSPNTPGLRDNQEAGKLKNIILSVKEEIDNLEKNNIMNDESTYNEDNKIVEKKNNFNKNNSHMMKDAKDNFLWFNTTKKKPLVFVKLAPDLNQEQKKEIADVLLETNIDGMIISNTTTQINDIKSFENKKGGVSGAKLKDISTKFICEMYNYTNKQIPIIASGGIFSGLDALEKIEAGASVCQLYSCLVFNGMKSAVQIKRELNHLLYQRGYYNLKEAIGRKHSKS
Sequence of E3 ubiquitin-protein ligase XIAP (Homo sapiens) (P98170 whole entry, looked up): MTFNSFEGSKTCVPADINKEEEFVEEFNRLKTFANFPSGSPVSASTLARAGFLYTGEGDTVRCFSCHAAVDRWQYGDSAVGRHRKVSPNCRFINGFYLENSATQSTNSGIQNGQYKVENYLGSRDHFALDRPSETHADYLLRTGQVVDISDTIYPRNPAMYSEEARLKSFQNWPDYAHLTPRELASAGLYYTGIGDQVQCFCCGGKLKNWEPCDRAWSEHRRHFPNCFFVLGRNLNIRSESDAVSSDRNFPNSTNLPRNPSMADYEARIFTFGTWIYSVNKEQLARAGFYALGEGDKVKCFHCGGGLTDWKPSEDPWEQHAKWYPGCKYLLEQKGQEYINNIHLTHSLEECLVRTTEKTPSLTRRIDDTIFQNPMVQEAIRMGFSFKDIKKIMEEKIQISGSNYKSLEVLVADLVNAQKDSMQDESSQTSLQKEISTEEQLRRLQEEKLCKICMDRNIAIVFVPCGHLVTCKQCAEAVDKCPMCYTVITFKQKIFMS

For `CC=CC(O)C1C=CC2C(=O)N(c3ccccc3)C(=O)C2N1Nc1ccc([N+](=O)[O-])cc1` (stereo not given), the z-score in test [1] was -0.972; in test [2], -1.3; in test [3], 0.196; in test [4] it was 0.459; in test [5], 0.471; in [6], -0.653. Besides, the z-score in test [7] was 0.207 (inactive); in test [8], 0.592; in test [9] it was -1.01; in test [10] it was -0.0977 (inactive); in [11], -0.0211; in test [12], 0.0621 (inactive). Also, the z-score is -0.156 (inactive) in test [13]; 0.71 (inactive) in [15]; -0.372 (inactive) in test [16]; -1.19 (inactive) in [17]; -0.279 (inactive) in test [18]; 0.0388 in [19]. The composite z-score in test [14] was -0.213 (inactive); in test [20], -0.0807.
Regarding `COc1cc(CO)cc(I)c1O[C@H]1C=C(C(=O)NCCO)C[C@@H](NCc2ccccc2F)[C@@H]1O`, the z-score in test [1] is 0.687; in test [2] it was -0.512; in test [3] it was 0.496; in test [4] it was 0.0067; in test [5] it was 0.12; in test [6] it was -0.0312. The z-score was -0.561 (inactive) in test [7]; 0.231 in [8]; -1.59 in test [9]; 0.106 (inactive) in test [10]; -0.0271 in test [11]; -2.31 (inactive) in test [12]. The z-score was -0.233 (inactive) in [13]; -0.365 (inactive) in test [15]; 1.09 (inactive) in test [16]; 0.491 (inactive) in test [17]; 0.41 (inactive) in [18]; 0.559 in test [19]. The composite z-score in test [14] was 1.28 (inactive); in test [20], 0.0669.
On to `C=CC1c2cc(O)c(OC)cc2CCN1Cc1sc2ccccc2c1Cl` (stereo not given), for which the z-score is -4.28 in test [1]; 0.155 in [2]; -4.42 in [3]; -3.24 in [4]; -4.45 in test [5]; -3.08 in test [6]. Besides, the z-score in [7] was -0.224 (inactive); in test [8] it was -0.811; in test [9], -0.358; in test [10], -0.784 (inactive); in [11], -0.62; in test [12], -18.3 (active). Also, the z-score in test [13] was -0.467 (inactive); in [15], -0.227 (inactive); in test [16], -3.6 (inactive); in test [17], 0.243 (inactive); in test [18] it was -0.404 (inactive); in test [19] it was -0.802. For the same molecule, the values for the composite z-score in test [14] and in [20] were -1.04 (inactive) and 0.265, respectively.
As for `COc1cc(OC)c(C(O)C2C=CC3C(=O)N(c4ccccc4)C(=O)C3N2Nc2ccc(C#N)cc2)cc1Br` (stereo not given), the z-score in test [1] is 0.423; in [2] it was -0.693; in test [3], -0.268; in test [4], -0.475; in test [5] it was -0.241; in test [6], -1.66. Besides, the z-score in test [7] is -0.403 (inactive); in test [8], -0.129; in test [9], -0.00738; in [10], -0.578 (inactive); in [11] it was -0.99; in [12], -6.31 (inactive). The z-score in [13] was -0.408 (inactive); in test [15], 0.984 (inactive); in [16] it was -0.759 (inactive); in test [17] it was -0.628 (inactive); in test [18], -0.0118 (inactive); in test [19], -0.758. Also, the results for the composite z-score in [14] and in test [20] were 1.49 (inactive) and -0.0181, respectively.
In the case of `COCCOC(=O)N1C(=O)[C@@]2(c3cc(C#CC4=CCCCC4)ccc31)[C@H](C(=O)N1CCN(c3ncccn3)CC1)[C@H]1C(=O)O[C@H](c3ccccc3)[C@H](c3ccccc3)N1[C@@H]2c1ccc(O)cc1`, the z-score in [1] was 0.463; in [2], 0.218; in test [3] it was 1.15; in test [4] it was 0.269; in test [5], -0.802; in test [6], -1.16. Moreover, the z-score is 0.207 (inactive) in test [7]; -0.31 in test [8]; -1.3 in test [9]; -0.869 (inactive) in test [10]; -0.173 in [11]; 1.14 (inactive) in test [12]. In addition, the z-score in test [13] was -1.81 (inactive); in [15], 1.16 (inactive); in test [16], 1.69 (inactive); in test [17], -0.766 (inactive); in test [18] it was -0.0604 (inactive); in test [19] it was -0.765. Moreover, the composite z-score in test [14] is 0.332 (inactive); in test [20], 0.0589.
As to `CCOC(=O)C[C@H]1[C@H](OC(=O)c2ccccc2-c2ccccc2)[C@@H](NC(=O)c2ccc3ccccc3n2)c2cc(OCCCO)ccc2N1C(=O)c1ccc2ccccc2n1`, the z-score is 0.923 in test [1]; 1.65 in test [2]; 0.877 in [3]; 0.497 in [4]; -0.237 in [5]; 2.39 in [6]. For the same molecule, the z-score in test [7] is 0.309 (inactive); in test [8], 0.356; in [9], -0.845; in test [10], 0.545 (inactive); in [11] it was 0.922; in test [12] it was -1.08 (inactive). Besides, the z-score in [13] was 0.833 (inactive); in test [15], 0.719 (inactive); in test [16], -0.344 (inactive); in test [17], 1.33 (inactive); in test [18] it was 1.21 (inactive); in [19], -0.19. Further, the composite z-score in test [14] was -0.431 (inactive); in test [20], -0.162.
In the case of `COc1ccc(NN2C(C(O)c3ccco3)C=CC3C(=O)N(C4CCCCC4)C(=O)C32)cc1` (stereo not given), the z-score in test [1] was -0.181; in test [2] it was -0.637; in test [3], 1.37; in test [4], 0.739; in test [5], -0.023; in test [6], 0.526. The z-score in test [7] is -1.23 (inactive); in test [8] it was 0.23; in test [9], -1.23; in [10] it was 0.405 (inactive); in test [11], 0.502; in test [12], -1.11 (inactive). The z-score in test [13] was -1.59 (inactive); in test [15] it was 0.546 (inactive); in test [16] it was -0.0552 (inactive); in test [17], -0.624 (inactive); in test [18], -0.109 (inactive); in test [19] it was -1.55. Also, the results for the composite z-score in test [14] and in test [20] were 0.181 (inactive) and 0.065, respectively.
Turning to `CC(C)(C)OC(=O)CC[C@]1(C(=O)O)N=C(c2ccc(OCCCO)cc2)O[C@H]1c1ccccc1`, the z-score in test [1] was -0.078; in test [2], 0.155; in test [3], -0.0903; in test [4] it was 0.55; in test [5] it was -0.135; in [6], 0.367. Moreover, the z-score was 0.721 (inactive) in test [7]; -0.0713 in [8]; -0.513 in [9]; 0.16 (inactive) in test [10]; 1.29 in test [11]; -0.739 (inactive) in test [12]. Further, the z-score is 0.904 (inactive) in test [13]; -0.76 (inactive) in test [15]; -0.279 (inactive) in test [16]; 0.419 (inactive) in test [17]; 1.3 (inactive) in test [18]; 1.65 in test [19]. For the same molecule, the composite z-score in test [14] is -14.3 (active); in test [20], -0.0594.
On to `CN(C)C(=O)[C@@]1(Cc2ccccc2N=[N+]=[N-])COC(c2ccc(OCCCO)cc2)=N1`, for which the z-score in test [1] is 1.69; in test [2] it was -0.541; in test [3], 1.32; in test [4] it was -0.257; in test [5] it was 0.192; in [6], 1.4. Besides, the z-score in [7] is 0.0922 (inactive); in test [8], -0.934; in [9], -1.23; in test [10], 0.325 (inactive); in test [11], 1.44; in [12], -4.24 (inactive). The z-score in test [13] was -0.0135 (inactive); in test [15], -0.497 (inactive); in [16], 0.481 (inactive); in [17] it was 0.632 (inactive); in test [18] it was 1.42 (inactive); in test [19] it was 0.816. In addition, the composite z-score in test [14] is 0.369 (inactive); in test [20], 0.194.
